TDP1 block: inhibitors of human tyrosyl-DNA phosphodiesterase TDP1; Q9NUW8; recombinant TDP1, AlphaScreen DNA substrate cleavage; Potency, µM (titrated, usually from 130 µM), without a hit: at the highest dose activity change, negative = inhibition, usual class: inhibitors; 350,000 compounds, 0.28% hits; AID 485290; further: nearly all actives have a fitted effect of over 40% in size
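Here, a 5' biotin and 3' phosphotyrosine-FITC DNA oligonucleotide reports Tdp1 activity: intact substrate bridges AlphaScreen beads, while cleavage leaves a 3' phosphate and drops signal. All incubations at room temperature.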
RORg inh: inhibitors of mouse ROR gamma transcriptional activity; P51450; Drosophila S2 Gal4-RORgamma UAS-luciferase reporter, 20 h; Potency, µM (top dose mostly 53.6 µM), without a hit: at the top dose activity change, negative = inhibition, actives largely listed as inhibitors; 310,000 compounds, 5.4% hits; further: nearly all actives have a fitted effect of over 60% in size
Target sequence (P51450 whole entry, looked up, the tested form may be a part): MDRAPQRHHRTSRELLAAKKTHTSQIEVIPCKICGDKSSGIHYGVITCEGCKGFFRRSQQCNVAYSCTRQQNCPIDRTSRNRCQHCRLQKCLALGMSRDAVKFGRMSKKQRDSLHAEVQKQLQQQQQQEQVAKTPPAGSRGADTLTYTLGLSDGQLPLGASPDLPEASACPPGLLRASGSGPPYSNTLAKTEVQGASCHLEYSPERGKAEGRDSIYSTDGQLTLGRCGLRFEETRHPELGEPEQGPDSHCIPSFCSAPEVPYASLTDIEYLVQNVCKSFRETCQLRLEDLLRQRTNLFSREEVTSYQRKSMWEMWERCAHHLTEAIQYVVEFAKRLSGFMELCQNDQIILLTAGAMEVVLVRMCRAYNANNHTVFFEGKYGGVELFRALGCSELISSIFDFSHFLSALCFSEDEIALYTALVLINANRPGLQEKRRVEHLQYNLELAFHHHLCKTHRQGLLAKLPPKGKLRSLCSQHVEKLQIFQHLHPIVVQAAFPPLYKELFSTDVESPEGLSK
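Drosophila Schneider cells stably carrying a metallothionein-driven Gal4 DBD–ROR gamma fusion and a UAS-Photinus luciferase reporter were exposed to compound for 1 hr, then induced with copper sulfate (700 uM final) for 20 hr at ambient temperature before luminescence reading.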
VP16 counter: inhibits Gal4-VP16 luciferase reporter, ROR gamma counter-screen. Drosophila S2 Gal4-VP16 UAS-luciferase, luminescence, 20 h. 310,000 compounds, 3.5% hits. Potency, µM (titrated, usually from 53.6 µM), without a hit: at the top dose activity, negative = inhibition, most hits filed as inhibitors;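 further: Gal4-VP16 expression switched on by copper sulfate through the metallothionein promoter; nearly all actives have a fitted effect of over 50% in size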
DT40 TDP1 no CPT: qHTS for Inhibitors of human tyrosyl-DNA phosphodiesterase 1 (TDP1): qHTS in cells in absence of CPT | Potency, µM (highest dose often 46.2 µM), for the others: at the top dose activity change, negative = growth inhibition, usual class: inhibitors | DT40 Tdp1-/- hTDP1 cells, no CPT, ATP luminescence, 48 h | 420,000 compounds, 15% hits; further: nearly all actives have a fitted effect of over 55% in size
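Seeded 400 DT40-hTDP1 cells/well (vehicle DMSO, no 20 nM CPT); pinned compounds; ≥48 hr at 37 °C; CellTiter-Glo luminescence as viability measure.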
DT40 TDP1 CPT: DT40-hTDP1 cell growth loss with CPT; chicken DT40 Tdp1-/-;hTDP1 cells + 20 nM CPT, ATP luminescence, 48 h; Potency, µM (highest dose often 46.2 µM), for inactives: at the highest dose activity change, negative = growth inhibition, most hits filed as inhibitors; 420,000 compounds, 12% hits; AID 686979; further: nearly all actives have a fitted effect of over 55% in size
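Chicken DT40 Tdp1-/- cells stably complemented with human TDP1 were seeded at 400 cells/well in medium containing 20 nM camptothecin, exposed to pin-transferred compounds, and grown at 37 °C for at least 48 hr. Viability was read as ATP luminescence.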
An asterisk follows results filed as active; ? = inconclusive; / = no result given; ! = a repeat was not active; [ ] = another dose, or the depositor's remark. An excerpt weighted towards active compounds, which were near 19% of everything screened. The call rests on the fitted dose curve; in most records, active means well fitted curve in the direction sought with a large enough effect; inconclusive means small, poorly fitted or top-dose-only effect, or another doubt; inactive means no such curve, though single readings can be large; an effect the other way counts as inactive or inconclusive. On the % scale 0 is the no-effect control and ±100 the full control effect; potency means the concentration at half of the fitted maximal effect.

SMILES	TDP1 block	RORg inh	VP16 counter	DT40 TDP1 no CPT	DT40 TDP1 CPT
O=C1C(=O)c2cccnc2-c2ncccc21	/	/	/	0.0052µM*	0.033µM*
CC(CCc1ccco1)NC(=O)Cn1nc(Cc2ccncc2)c2ccccc2c1=O (centres undefined)	4%	3%	4%	-37%	-13%
COC(=O)c1ccc(C(=O)OC)c(NC(=O)c2c(-c3ccccc3)c(-c3ccccc3)nn(C)c2=O)c1	5%	/	/	15µM*	?
COc1cccc(OC)c1C(=O)Nc1nc2c(s1)CCc1ccccc1-2	5%[12.3 µM]	/	/	-15%	0%
CCOC(=O)CSCc1c(C#N)c2ccccc2n1C	-6%	-8%	3%	5%	0%
COC(=O)[C@@]1(Cc2ccccc2)[C@H]2c3cc(C(=O)N4CCCC4)n(Cc4ccc(C(F)(F)F)nc4)c3C[C@H]2CN1C(=O)c1ccccc1	14%	4%	8%	/	/
Nc1ccc(O)cc1	15%	?	4%	12µM*	7.7µM*
Cc1nc2ccc(S(=O)(=O)N(CC(=O)Nc3ccc(Cl)cc3)Cc3ccccc3)cc2s1	2%	/	/	15µM*	?
CC1CCCCC1NC(=O)COC(=O)c1c2c(nc3ccccc13)/C(=C\c1ccco1)CC2 (centres undefined)	/	/	/	23µM*	29µM*
COc1cccc(C=NNC(=O)c2ccncc2)c1O	/	/	/	0.18µM*	0.92µM*
Cc1ccc(-c2cc(-c3ccc(C)o3)nc(N)c2C#N)cc1	8%	?	?	?	15µM*
Cc1cnc(CNc2ncnc3ccc(-c4ccc5c(c4)OCO5)cc23)cn1	/	0%	-15%	?	?
COc1cc(NC(=O)CN2CCCCC2)c(C)cc1[N+](=O)[O-]	-5%	22%	-15%	3%	9%
CCCOc1cccc(C(=O)N2CCN(C(=O)C3CCCO3)CC2)c1 (centres undefined)	4%	0%	1%	-11%	-7%
CN(C)S(=O)(=O)n1cnc(-c2ccccc2)c1-c1ccccc1	10%	-24%[0.365 µM]	/	?	-12%
Cc1coc2cc3oc(=O)c(CCC(=O)NCCCn4ccnc4)c(C)c3cc12	/	-11%	-5%	?	?
Cc1ccc(-c2onc(C)c2C)cc1S(=O)(=O)N1CCOc2ccc(Cl)cc21	-3%	/	/	15µM*	?
Cc1ccc2cccc(N)c2n1	1%	18%	-14%	-11%	-1%
Cc1ccc(C(=O)N2CCC(n3nccc3NC(=O)c3ccccc3C)CC2)cn1	4%	-8%	-15%	-23%	-24%
CNC(=O)[C@@H]1C[C@H]1[C@@H](NC(=O)OCc1ccccc1)c1ccccc1	4%	13µM*!	5%	-2%	3%
CC1CCC(C(C)C)C(OC(=O)c2ccccc2O)C1 (centres undefined)	/	0%	-13%	/	/
O=C1c2cccc3cccc(c23)C(=O)N1CCc1ccccc1	-6%	-1%	-11%	?	?
O=C(CNS(=O)(=O)c1cccs1)N1CCN(c2cccc(C(F)(F)F)c2)CC1	5%	/	/	21µM*	16µM*
Cc1ccc(-n2c(=O)c3c(C)c(C)sc3n(CC(=O)NCc3ccccc3)c2=O)cc1C	-3%	/	/	-23%	-25%
CCOc1ccc(-n2cc(-c3ccccc3)c3c(=S)nc[nH]c32)cc1	10%	1µM*	1.1µM*	?	15µM*
SMILES	TDP1 block	RORg inh	VP16 counter	DT40 TDP1 no CPT	DT40 TDP1 CPT
Cc1ccc(CN2c3ccccc3S(=O)(=O)c3ccccc32)cc1	3%	/	/	?	26µM*
Cc1cc(C)c2c3c(sc2n1)C(c1cccc(F)c1)C(C#N)=C(N)O3 (centres undefined)	8%	1%	7%	16µM*	?
CCOC(=O)CNC(=O)N(C)[C@H]1C[C@H]2c3[nH]c4ccccc4c3CCN2C[C@H]1[C@H](C)O	/	/	/	-13%	-30%
Oc1ccc(C[C@H]2CNCCN2CCc2cc(C(F)(F)F)cc(C(F)(F)F)c2)cc1	/	/	/	?	10µM*
O=C1C(=O)N(O)C2CCCCC2N1O (centres undefined)	0%	-6%	3%	4%	1%
Cc1sc2ncnc(NC3CCN(Cc4ccccc4)CC3)c2c1C	-3%	?	16µM*	3.7µM*	2.6µM*
CC(=O)c1cnc(Nc2ccc(C)cc2)s1	3%	-14%	25%[10 µM]	17%	10%
O=C(Cc1ccccc1)NCc1ccc2c(c1)OCO2	0%	-14%	-28%	-5%	-6%
Cc1nc(CS(=O)(=O)c2ccccc2)cc(N2CCN(c3ccccc3F)CC2)n1	0%	19%	6%	?	-13%
Cn1c(SCc2ccccc2)nccc1=O	/	/	/	1%	3%
Cc1ccc(C)c(Nc2nc3c(S(=O)(=O)c4ccccc4)nnn3c3ccccc23)c1	2%	-2%	0%	?	-29%
O=C(NCc1cccs1)c1cc(-c2ccccc2)nc2ccccc12	0%	10%	1%	21µM*	23µM*
Cc1cccc(NC(=O)c2sc(-n3nc(C)c(CCC(C)C)c3C)nc2C)c1C	5%	/	/	21µM*	?
Cn1cccc1/C=N/NC(=O)c1sc2ccccc2c1Cl	7%	0.45µM*	3.2µM*	-29%	-7%
COc1cccc(Cn2c(C(C)n3c(C)nc4ccccc43)nc3ccccc32)c1 (centres undefined)	/	/	/	12µM*	?
Cc1ccc(-c2nc3ccccc3o2)cc1NC(=O)c1ccc2c(c1)OCO2	3%	?	7%	?	?
Cc1ccccc1C(=O)Nc1ccc(Cl)cn1	0%	-23%	1%	21µM*	16µM*
CC(=O)N1CCN(c2ccc(NC(=O)c3ccco3)cc2Cl)CC1	5%	8%	?	5%	-3%
S=C(Nc1ccc(Cl)cc1)N1CCN(Cc2ccccc2)CC1	-1%	11µM*	-28%	-1%	0%
Cc1ccc(CN2CCC[C@]3(N[C@H](c4ccccc4)[C@@H]4C(=O)N(C)C(=O)[C@@H]43)C2=O)cc1	/	/	/	-8%	0%
Cc1ccc(-c2noc(CCC(=O)NCCCN3CCN(c4ccc(F)cc4)CC3)n2)cc1	4%	-7%	?	7.3µM*	6.5µM*

From PubChem BioAssay
